# Test results from publication PMC7862700, “An all-to-all approach to the identification of sequence-specific readers for epigenetic DNA modifications on cytosine”.
# Columns and labels:
# Assay in all cases: DAPPL (digital affinity profiling via proximity ligation, sequencing); 10 mM Tris-HCl pH 7.5, 50 mM NaCl, 1 mM DTT, 4% glycerol, room temperature, 30 min; GST-TFs on glutathione beads, 16-mer random dsDNA library, 0.1% formaldehyde crosslink after washing; high values mean tight binding
# FEV = molecular target: T1, FEV (Homo sapiens, UniProt Q99581 1-238); settings: protein: recombinant; tags: N-terminal GST; dsDNA, one strand shown
# T1 sequence: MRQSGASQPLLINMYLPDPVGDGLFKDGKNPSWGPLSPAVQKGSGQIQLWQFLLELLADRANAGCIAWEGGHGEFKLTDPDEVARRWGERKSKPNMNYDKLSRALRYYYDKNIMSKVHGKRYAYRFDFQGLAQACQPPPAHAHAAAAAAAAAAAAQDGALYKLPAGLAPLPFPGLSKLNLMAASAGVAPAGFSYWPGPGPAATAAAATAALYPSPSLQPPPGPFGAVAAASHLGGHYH
# In short: (§1)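 Human transcription factors fused to GST were expressed in yeast, captured on glutathione beads, given DNA barcodes and pooled with a GST-only negative control. Pools were incubated with 200 nmole of a 16-mer random double-stranded DNA library in Tris/NaCl/DTT/glycerol buffer at room temperature for 30 min. They were then washed, crosslinked with 0.1% formaldehyde, proximity-ligated (BsaI/T4 ligase, 1 h, 37 °C), PCR-amplified and sequenced on an Illumina NextSeq500. Binding signal is each 6-mer's read frequency for a factor divided by its frequency for the GST control.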
# ETV5 = ETV5 (Homo sapiens, UniProt P41161 1-510); settings: protein: recombinant; tags: N-terminal GST; dsDNA, one strand shown
# In short: as §1
# HSF1 = HSF1 (Homo sapiens, UniProt Q00613 1-529); settings: protein: recombinant; tags: N-terminal GST; chain copies: 3; dsDNA, one strand shown
# In short: as §1
# SPIC = molecular target: T2, SPIC (Homo sapiens, UniProt Q8N5J4 1-248); settings: protein: recombinant; tags: N-terminal GST; dsDNA, one strand shown
# T2 sequence: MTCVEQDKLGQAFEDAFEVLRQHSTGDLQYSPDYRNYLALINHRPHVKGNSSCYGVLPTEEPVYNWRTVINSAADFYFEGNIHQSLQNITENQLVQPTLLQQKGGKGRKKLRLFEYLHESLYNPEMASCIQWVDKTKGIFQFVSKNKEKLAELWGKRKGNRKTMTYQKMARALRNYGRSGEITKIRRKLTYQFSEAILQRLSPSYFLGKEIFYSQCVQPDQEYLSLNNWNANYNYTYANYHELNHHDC
# In short: as §1
# ELF4 = ELF4 (Homo sapiens, UniProt Q99607 1-663); settings: protein: recombinant; tags: N-terminal GST; dsDNA, one strand shown
# In short: as §1
# ELK4 = molecular target: T3, ELK4 (Homo sapiens, UniProt P28324-2 1-405); settings: protein: recombinant; tags: N-terminal GST; dsDNA, one strand shown
# T3 sequence: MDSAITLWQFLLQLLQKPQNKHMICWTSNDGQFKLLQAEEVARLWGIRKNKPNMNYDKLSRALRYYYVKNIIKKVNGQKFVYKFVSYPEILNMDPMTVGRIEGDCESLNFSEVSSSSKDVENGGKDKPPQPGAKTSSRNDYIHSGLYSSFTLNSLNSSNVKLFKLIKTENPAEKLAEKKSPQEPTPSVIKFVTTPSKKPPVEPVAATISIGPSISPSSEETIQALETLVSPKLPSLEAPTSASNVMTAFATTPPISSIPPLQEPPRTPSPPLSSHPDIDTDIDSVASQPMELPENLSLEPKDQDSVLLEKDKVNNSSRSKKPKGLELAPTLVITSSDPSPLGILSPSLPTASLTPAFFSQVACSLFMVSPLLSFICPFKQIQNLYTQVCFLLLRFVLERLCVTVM
# In short: as §1
# ETV2 = molecular target: T4, ETV2 (Homo sapiens, UniProt O00321 1-342); settings: protein: recombinant; tags: N-terminal GST; dsDNA, one strand shown
# T4 sequence: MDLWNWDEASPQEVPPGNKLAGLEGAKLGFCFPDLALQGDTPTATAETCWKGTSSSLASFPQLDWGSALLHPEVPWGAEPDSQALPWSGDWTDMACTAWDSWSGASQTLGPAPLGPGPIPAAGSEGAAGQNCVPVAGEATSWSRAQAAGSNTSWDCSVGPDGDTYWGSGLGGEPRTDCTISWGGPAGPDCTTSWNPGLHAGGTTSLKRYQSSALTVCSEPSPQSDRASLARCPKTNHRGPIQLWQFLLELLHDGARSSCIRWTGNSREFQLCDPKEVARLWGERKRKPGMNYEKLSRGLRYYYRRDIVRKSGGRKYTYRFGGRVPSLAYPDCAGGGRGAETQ
# In short: as §1
# ELF3 = molecular target: T5, ELF3 (Homo sapiens, UniProt P78545 1-371); settings: protein: recombinant; tags: N-terminal GST; dsDNA, one strand shown
# T5 sequence: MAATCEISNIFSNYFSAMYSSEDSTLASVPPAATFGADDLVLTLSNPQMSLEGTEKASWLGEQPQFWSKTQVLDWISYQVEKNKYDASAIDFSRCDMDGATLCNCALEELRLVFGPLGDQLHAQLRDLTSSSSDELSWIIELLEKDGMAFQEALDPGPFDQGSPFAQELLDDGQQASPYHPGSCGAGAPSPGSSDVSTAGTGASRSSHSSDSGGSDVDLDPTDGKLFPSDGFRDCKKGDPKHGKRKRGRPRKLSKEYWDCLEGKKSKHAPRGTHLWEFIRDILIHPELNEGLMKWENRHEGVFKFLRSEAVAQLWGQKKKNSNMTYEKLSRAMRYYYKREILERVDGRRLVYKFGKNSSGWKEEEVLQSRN
# In short: as §1
# CRX = CRX (Homo sapiens, UniProt O43186 1-299); settings: protein: recombinant; tags: N-terminal GST; dsDNA, one strand shown
# In short: as §1
# ETV1 = ETV1 (Homo sapiens, UniProt P50549 1-477); settings: protein: recombinant; tags: N-terminal GST; dsDNA, one strand shown
# In short: as §1
# CRX, sequence (O43186 whole entry): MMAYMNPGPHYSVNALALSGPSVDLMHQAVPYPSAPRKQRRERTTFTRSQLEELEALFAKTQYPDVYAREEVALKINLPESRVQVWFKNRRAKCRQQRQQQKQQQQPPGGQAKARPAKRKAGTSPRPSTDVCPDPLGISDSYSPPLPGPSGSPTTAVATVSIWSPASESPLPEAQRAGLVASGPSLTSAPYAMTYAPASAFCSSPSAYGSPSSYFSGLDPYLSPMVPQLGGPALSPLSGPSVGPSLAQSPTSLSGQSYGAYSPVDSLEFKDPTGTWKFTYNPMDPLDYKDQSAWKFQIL
# ELF4, sequence (Q99607 whole entry): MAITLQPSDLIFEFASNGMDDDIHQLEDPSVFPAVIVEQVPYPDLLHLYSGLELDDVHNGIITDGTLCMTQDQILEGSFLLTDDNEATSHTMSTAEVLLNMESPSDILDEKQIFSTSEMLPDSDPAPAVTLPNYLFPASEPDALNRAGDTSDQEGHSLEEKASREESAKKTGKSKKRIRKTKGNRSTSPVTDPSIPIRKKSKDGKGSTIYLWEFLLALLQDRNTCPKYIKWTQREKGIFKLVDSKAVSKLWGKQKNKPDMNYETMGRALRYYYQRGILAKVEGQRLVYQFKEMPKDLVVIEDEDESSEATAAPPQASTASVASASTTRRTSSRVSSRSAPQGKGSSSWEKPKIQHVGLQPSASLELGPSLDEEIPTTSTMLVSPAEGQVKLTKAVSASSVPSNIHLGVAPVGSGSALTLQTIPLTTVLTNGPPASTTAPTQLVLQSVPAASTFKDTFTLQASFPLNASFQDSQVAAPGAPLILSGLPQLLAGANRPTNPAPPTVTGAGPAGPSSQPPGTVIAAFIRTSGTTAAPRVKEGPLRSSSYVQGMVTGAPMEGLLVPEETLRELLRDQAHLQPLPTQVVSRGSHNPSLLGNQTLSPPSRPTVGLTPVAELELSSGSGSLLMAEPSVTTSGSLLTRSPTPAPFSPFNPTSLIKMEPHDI
# ETV1, sequence (P50549 whole entry): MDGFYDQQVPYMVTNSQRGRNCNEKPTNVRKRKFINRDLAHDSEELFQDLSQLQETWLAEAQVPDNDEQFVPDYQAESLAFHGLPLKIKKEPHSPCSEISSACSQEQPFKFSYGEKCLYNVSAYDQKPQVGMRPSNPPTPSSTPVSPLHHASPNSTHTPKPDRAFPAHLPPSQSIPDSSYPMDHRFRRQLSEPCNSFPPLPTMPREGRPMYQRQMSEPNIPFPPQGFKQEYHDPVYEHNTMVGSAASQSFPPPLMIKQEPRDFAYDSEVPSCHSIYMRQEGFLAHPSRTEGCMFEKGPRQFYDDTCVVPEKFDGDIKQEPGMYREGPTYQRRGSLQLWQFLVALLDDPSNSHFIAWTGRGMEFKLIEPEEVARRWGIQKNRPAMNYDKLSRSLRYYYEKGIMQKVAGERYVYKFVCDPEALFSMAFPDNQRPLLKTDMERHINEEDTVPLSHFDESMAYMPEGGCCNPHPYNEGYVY
# HSF1, sequence (Q00613 whole entry): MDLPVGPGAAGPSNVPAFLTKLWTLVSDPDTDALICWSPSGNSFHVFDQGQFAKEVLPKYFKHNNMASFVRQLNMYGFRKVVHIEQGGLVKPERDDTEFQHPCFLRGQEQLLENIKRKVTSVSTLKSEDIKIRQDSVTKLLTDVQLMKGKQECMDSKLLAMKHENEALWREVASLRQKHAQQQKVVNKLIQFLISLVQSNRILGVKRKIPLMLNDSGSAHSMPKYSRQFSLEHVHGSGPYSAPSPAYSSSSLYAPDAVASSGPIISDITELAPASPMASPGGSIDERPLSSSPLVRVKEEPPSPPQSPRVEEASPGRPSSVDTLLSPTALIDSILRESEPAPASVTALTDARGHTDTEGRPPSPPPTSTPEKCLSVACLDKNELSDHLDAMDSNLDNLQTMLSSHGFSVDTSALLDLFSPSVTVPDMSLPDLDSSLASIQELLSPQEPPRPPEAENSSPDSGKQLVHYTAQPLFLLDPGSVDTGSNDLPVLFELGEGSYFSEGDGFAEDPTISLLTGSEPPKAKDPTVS
# ETV5, sequence (P41161 whole entry): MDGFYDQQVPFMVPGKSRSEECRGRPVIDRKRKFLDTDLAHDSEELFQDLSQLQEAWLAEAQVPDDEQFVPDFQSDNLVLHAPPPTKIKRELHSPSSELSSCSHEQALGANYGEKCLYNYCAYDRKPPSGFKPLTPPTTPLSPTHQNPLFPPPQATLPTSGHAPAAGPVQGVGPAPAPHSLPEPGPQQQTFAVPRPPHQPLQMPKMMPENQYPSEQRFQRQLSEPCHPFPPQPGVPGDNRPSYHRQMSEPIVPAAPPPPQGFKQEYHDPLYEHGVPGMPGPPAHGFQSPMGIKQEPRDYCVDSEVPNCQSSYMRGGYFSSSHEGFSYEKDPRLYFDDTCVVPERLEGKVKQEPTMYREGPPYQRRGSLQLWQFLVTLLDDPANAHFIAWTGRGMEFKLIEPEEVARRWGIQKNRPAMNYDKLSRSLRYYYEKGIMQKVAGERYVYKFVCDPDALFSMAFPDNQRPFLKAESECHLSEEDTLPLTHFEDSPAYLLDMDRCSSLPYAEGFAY
sequence,measurement,setting,value
CCTGCT,binding signal,FEV,"1.67 fold enrichment (6-mer frequency, TF over GST control)"
same,binding signal,ETV5,"1.64 fold enrichment (6-mer frequency, TF over GST control)"
same,binding signal,HSF1,"1.34 fold enrichment (6-mer frequency, TF over GST control)"
same,binding signal,SPIC,"1.71 fold enrichment (6-mer frequency, TF over GST control)"
same,binding signal,ELF4,"1.69 fold enrichment (6-mer frequency, TF over GST control)"
same,binding signal,ELK4,"1.73 fold enrichment (6-mer frequency, TF over GST control)"
same,binding signal,ETV2,"1.59 fold enrichment (6-mer frequency, TF over GST control)"
same,binding signal,ELF3,"1.47 fold enrichment (6-mer frequency, TF over GST control)"
same,binding signal,CRX,"1.38 fold enrichment (6-mer frequency, TF over GST control)"
same,binding signal,ETV1,"1.68 fold enrichment (6-mer frequency, TF over GST control)"
